These results are taken from PubChem BioAssay.

Assay [1] addresses Nuclear receptor coactivator 1 (Homo sapiens) (UniProt Q15788). As to the kind of experiment: NCOA1 GAL4-fusion reporter inhibition – cell-based, luminescence, quadruplicate, confirmation (AID 588820).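 Further: 0% = DMSO wells and 100% = gossypol 36 µM treated wells.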 Conditions: HEK293 GAL4-SRC1 luciferase reporter, at 3.6 µM, stronger effect = higher value. A general note: In a reporter assay the amount or activity of a reporter protein is the signal.
The nature of assay [2]: repression of VP16-driven luciferase reporter – cell-based, luminescence, high throughput, counter-screen for SRC1 inhibitor project (AID 588824; in the data active means inhibition above about 25%). Conditions: cell-based VP16 transactivation luciferase luminescence; at 3.6 µM; stronger effect = higher value.
Assay [3] deals with Nuclear receptor coactivator 3 (Homo sapiens) (UniProt Q9Y6Q9). Briefly: NCOA3 GAL4-fusion reporter inhibition – cell-based, luminescence, quadruplicate, confirmation (AID 588792;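 active means mean inhibition over 43.08%, the solvent-only control mean plus 3 SD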;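 further: 0% = DMSO treated cells and 100% = gossypol at 36 µM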). The note with it: HEK293 GAL4-SRC3 luciferase reporter, at 3.6 µM, stronger effect = higher value.
Nuclear receptor coactivator 3 (Homo sapiens), sequence (Q9Y6Q9 whole entry, looked up, the tested form may be a part): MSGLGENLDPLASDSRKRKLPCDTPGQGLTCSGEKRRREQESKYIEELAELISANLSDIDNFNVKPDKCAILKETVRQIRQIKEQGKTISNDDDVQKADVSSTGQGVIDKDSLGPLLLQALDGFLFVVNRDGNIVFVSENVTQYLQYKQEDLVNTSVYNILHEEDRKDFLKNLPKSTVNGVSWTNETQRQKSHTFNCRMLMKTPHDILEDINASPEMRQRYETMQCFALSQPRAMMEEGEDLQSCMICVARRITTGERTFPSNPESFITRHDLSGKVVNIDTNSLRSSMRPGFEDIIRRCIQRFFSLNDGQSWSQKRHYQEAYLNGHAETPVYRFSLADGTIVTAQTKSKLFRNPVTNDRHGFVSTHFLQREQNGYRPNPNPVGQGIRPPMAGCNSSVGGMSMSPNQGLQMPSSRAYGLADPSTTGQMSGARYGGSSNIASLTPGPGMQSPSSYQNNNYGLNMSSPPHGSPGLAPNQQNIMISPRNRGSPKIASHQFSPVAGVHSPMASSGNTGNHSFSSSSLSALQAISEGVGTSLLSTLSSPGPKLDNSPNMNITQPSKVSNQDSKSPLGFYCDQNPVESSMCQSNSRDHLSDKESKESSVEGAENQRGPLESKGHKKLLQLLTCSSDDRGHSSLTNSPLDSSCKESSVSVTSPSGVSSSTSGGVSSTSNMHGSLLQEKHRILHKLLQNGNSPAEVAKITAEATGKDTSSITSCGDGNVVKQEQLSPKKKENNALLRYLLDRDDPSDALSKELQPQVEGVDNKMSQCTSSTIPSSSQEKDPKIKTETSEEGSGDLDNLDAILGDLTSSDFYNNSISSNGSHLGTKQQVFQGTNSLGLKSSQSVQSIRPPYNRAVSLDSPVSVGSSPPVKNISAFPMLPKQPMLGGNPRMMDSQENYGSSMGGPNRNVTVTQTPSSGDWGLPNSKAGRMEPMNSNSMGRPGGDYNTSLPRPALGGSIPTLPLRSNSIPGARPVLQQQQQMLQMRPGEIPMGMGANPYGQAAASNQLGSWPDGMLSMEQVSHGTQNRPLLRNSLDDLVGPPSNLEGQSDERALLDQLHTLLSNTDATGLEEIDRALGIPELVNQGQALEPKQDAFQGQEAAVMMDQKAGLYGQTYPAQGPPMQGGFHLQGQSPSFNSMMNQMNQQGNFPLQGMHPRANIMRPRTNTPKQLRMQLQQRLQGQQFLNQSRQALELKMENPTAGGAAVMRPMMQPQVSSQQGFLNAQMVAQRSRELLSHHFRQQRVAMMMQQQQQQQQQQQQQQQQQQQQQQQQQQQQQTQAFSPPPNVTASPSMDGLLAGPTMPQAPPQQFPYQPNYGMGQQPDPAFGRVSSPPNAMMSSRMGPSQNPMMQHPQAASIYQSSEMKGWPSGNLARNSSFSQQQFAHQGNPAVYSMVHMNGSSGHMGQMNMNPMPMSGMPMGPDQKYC
In assay [4] the test system is transactivating tegument protein VP16 (Human herpesvirus 1), Gal4-VP16 luciferase reporter. As to the kind of experiment: repression of VP16-driven luciferase reporter – cell-based, luminescence, high throughput, counter-screen for SRC3 inhibitor project (AID 588794; in the data active means inhibition above about 30%). The note with it: mammalian cells, at 3.6 µM, stronger effect = higher value.
Assay [5] concerns transactivating tegument protein VP16 (Human herpesvirus 1). As to the kind of experiment: compounds suppressing VP16-driven luciferase signal – cell-based, luminescence, single concentration, counter-screen for SRC2 inhibitor project (AID 652007; in the data active means inhibition above about 36%). Conditions: cell-based VP16 transactivation luciferase reporter, at 8.9 µM, stronger effect = higher value.
Assay [6] addresses Nuclear receptor coactivator 2 (Homo sapiens) (UniProt Q15596). As to the kind of experiment: inhibition of GAL4-SRC2 driven luciferase expression – cell-based, luminescence, HEK293, triplicate, confirmation (AID 652008;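 active means mean inhibition above 46.5%, the solvent-only control mean plus 3 SD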;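 further: 0% = DMSO-treated cells and 100% = Gossypol at 36 µM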). Conditions: HEK293 GAL4-SRC2 luciferase reporter, at 8.9 µM, stronger effect = higher value.

Unmarked numbers belong to inactive results. Active and inactive are the calls of the source.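 How the source made its calls, unless noted: active means mean inhibition above 46.68%, the untreated control wells mean plus 3 SD; inactive means the rest.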

As usually defined, the inhibition is the relative decrease from the control value, in per cent.

Nuclear receptor coactivator 2 (Homo sapiens), sequence (Q15596 whole entry, looked up, the tested form may be a part): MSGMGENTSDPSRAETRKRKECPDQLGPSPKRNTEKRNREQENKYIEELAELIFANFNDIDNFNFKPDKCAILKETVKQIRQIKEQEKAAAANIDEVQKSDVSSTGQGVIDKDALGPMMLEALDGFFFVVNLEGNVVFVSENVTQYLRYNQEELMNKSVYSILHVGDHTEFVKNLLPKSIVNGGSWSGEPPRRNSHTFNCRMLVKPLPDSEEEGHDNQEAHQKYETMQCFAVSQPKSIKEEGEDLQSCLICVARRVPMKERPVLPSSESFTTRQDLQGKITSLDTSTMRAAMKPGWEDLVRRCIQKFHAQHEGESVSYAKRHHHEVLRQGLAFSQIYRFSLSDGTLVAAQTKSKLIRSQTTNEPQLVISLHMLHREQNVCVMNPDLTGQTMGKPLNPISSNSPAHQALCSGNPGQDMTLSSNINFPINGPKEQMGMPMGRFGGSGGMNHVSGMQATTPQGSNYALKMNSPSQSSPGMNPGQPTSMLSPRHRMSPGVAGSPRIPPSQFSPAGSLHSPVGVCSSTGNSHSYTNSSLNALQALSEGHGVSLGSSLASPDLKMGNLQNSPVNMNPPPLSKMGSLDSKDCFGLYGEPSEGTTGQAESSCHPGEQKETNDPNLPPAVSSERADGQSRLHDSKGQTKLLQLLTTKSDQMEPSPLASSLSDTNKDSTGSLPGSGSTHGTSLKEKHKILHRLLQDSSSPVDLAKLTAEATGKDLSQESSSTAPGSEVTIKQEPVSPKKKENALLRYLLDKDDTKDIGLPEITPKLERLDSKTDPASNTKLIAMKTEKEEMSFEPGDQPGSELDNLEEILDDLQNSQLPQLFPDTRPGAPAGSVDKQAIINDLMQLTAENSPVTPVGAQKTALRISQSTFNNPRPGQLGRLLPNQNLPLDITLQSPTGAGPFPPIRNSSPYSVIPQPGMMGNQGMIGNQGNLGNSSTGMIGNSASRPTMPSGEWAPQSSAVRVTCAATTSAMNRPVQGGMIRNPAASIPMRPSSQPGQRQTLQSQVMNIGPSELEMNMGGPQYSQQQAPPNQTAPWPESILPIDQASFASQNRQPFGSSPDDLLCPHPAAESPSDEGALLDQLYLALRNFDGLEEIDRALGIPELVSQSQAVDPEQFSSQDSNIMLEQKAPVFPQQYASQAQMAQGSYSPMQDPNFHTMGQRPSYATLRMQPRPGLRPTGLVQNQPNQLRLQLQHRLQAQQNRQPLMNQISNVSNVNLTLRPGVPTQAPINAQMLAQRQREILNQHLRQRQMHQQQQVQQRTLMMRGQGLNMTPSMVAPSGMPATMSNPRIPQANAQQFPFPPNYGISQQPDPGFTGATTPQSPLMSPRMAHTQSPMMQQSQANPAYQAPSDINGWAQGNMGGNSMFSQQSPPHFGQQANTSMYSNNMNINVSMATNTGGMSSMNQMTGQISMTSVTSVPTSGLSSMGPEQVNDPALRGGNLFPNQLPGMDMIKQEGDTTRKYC
Nuclear receptor coactivator 1 (Homo sapiens), sequence (Q15788 whole entry, looked up, the tested form may be a part): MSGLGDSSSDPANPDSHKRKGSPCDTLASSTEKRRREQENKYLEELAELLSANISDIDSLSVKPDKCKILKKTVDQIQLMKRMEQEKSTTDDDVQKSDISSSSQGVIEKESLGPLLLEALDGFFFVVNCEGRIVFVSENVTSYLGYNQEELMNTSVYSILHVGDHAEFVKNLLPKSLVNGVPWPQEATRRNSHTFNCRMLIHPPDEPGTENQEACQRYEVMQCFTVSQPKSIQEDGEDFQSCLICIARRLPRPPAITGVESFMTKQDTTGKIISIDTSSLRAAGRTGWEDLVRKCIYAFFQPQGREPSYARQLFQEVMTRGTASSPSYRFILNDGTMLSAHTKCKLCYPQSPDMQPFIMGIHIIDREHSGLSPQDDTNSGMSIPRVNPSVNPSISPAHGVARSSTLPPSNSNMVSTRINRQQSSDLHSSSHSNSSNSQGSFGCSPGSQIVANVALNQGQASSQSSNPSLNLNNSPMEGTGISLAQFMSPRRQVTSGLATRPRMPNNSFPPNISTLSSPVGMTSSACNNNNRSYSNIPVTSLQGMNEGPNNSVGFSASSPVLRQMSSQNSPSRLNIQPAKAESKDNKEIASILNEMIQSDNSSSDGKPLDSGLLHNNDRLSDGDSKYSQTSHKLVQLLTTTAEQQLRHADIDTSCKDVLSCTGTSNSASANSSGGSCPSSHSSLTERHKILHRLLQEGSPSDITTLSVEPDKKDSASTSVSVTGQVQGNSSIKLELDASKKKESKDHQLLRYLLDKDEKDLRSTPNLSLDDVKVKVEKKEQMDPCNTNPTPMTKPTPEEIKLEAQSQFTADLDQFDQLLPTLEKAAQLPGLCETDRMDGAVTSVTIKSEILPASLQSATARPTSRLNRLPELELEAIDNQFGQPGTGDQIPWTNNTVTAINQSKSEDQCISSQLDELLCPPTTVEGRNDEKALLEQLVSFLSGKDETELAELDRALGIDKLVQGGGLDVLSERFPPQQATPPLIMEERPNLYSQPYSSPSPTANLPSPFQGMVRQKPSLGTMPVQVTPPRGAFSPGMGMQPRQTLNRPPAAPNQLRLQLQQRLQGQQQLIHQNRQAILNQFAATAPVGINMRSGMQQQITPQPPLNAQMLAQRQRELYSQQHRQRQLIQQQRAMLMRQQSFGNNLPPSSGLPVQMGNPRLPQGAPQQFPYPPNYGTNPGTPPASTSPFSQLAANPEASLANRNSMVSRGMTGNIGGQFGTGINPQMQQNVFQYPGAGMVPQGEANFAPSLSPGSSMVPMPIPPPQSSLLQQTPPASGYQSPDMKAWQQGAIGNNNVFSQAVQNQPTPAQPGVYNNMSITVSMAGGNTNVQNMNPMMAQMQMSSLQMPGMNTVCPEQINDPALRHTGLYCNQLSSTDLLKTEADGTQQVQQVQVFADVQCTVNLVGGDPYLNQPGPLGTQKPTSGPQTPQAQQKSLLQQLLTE

Take `CC1(C)Cc2nc(N)c(=O)sc2C1`: the values for the inhibition in assay [1] and in assay [2] were -1.79% and 5.55%, respectively.

Turning to `O=C(O)CCn1c(O)c(C=C2N=c3ccccc3=N2)sc1=S`, the inhibition was 12.5% in assay [3], 13.2% in assay [4], 34.1% in assay [5] and 72.1% (active) in assay [6].

Take `COC(=O)c1ccc2c(=O)n(CCCCCC(=O)O)c(=S)[nH]c2c1`: the inhibition was 16.4% in assay [3], 15.1% in assay [4], 6.79% in assay [5] and 32.2% in assay [6].

With `O=C(Nc1ccc(Cl)c(Cl)c1)c1cccc(S(=O)(=O)NCc2cccnc2)c1`, the inhibition is 6.28% in assay [1] and 25.9% (active) in assay [2].

For the compound `Nc1nc(Cl)nc2ccc(Br)cc12`, the values for the inhibition in assay [1] and in assay [2] were -6.1% and -0.41%, respectively.

For the compound `CCN(CC)c1ccc(-n2c(C)c(C(C)=O)c(C(C)=O)c2C)cc1`, the inhibition in assay [3] was 4.48%; in assay [4], 25.7%; in assay [5] it was -2.52%; in assay [6], 11.8%.

Turning to `COC(=O)c1c(C)n(-c2ccc(OC)cc2)c2ccc(O)cc12`, the inhibition in assay [3] is 41.4%; in assay [4], 24.1%; in assay [5], -4.83%; in assay [6] it was 28.1%.

`O=C(NC1CCCCC1)C(c1ccc(F)cc1)N(CCCN1CCOCC1)C(=O)c1ccc(CN2CCOCC2)o1` (stereo unspecified): the inhibition is -0.03% in assay [1] and 3.53% in assay [2].

As for `COc1ccc(-c2csc3ncnc(N4CCN(CCO)CC4)c23)cc1`, the inhibition in assay [1] was 0.84%; in assay [2] it was 9.88%.

For `Cc1csc(-c2cc(C(=O)NCc3cc(C(F)(F)F)cc(C(F)(F)F)c3)n[nH]2)c1`, the figures for the inhibition in assay [1] and in assay [2] were 20.5% and 47.2% (active), respectively.

As to `Cc1ccc(C)c(CN2C(=O)c3ccccc3S(=O)c3ccc(C(=O)N4CCN(c5ccccn5)CC4)cc32)c1` (stereo unspecified), the inhibition in assay [1] is -18.5%; in assay [2], 77.7% (active).

With `Cc1cc(C)c(CN2CCN(C(=O)Cn3cnc4c(OCc5ccccc5)ncnc43)CC2)c(C)c1`, the values for the inhibition in assay [1] and in assay [2] were 4.65% and 38.5% (active), respectively.

Regarding `O=C(c1ccc(S(=O)(=O)c2ccc(F)cc2)c([N+](=O)[O-])c1)N1CCCCCC1`, the inhibition is 11.4% in assay [3], 18.9% in assay [4], 15.7% in assay [5] and 29.9% in assay [6].

Regarding `CCN(CC)S(=O)(=O)c1cccc(C(=O)N/N=C(\C)c2ccc(O)cc2O)c1`, the inhibition in assay [3] was 66.7% (active); in assay [4], 43.7% (active); in assay [5], 2.49%; in assay [6], 31.6%.

As to `CC(C)C(=O)NC(c1ccco1)c1ccc2cccnc2c1O` (stereo unspecified), the inhibition in assay [3] is 32.7%; in assay [4], 20.6%; in assay [5], -13.3%; in assay [6] it was 8.96%.

Consider `Cc1cc(C)nc(-n2ncc(C#N)c2N)n1`, for which the inhibition is -18.5% in assay [1] and 5.06% in assay [2].

Regarding `Cc1cccc(N2CCN(S(=O)(=O)c3cc(-c4cc(C)no4)ccc3C)CC2C)c1` (stereo unspecified), the inhibition was -10.5% in assay [1] and 33.8% (active) in assay [2].

As for `O=C(C1=C(c2ccccc2)C(=O)c2ccccc2C1=O)c1ccccc1`, the inhibition is 93.3% (active) in assay [3], 90.4% (active) in assay [4], 63.8% (active) in assay [5] and 66.4% (active) in assay [6].

On to `Cc1ccc(C2=NN(C(=O)CCl)C(c3ccco3)C2)o1` (stereo unspecified), for which the inhibition in assay [3] was 38.2%; in assay [4], 7.74%; in assay [5], 15.3%; in assay [6], 51.2% (active).

Turning to `COc1cccc2c1OC1(C)CC2NC(=O)N1c1cccc(C(=O)Nc2ccc3c(c2)OCCO3)c1` (stereo unspecified), the results for the inhibition in assay [1] and in assay [2] were -28.6% and -19.2%, respectively.

On to `Cc1cc(C)c(OCCN2CCCC2)c(Cl)c1`, for which the inhibition was -3.95% in assay [1] and 2.73% in assay [2].

As to `COc1cc(C(=O)NC(=S)NNC(=O)c2cnccn2)cc(OC)c1OC`, the results for the inhibition in assay [1] and in assay [2] were 19.6% and -5.2%, respectively.

`CCN(C(=S)NC(=O)C1CC1)c1ccccc1`: the inhibition in assay [1] is -8.52%; in assay [2], -4.48%.

`O=C(Nc1ccc(Oc2ccccc2)cc1)c1csc([C@@H]2O[C@H](CO)[C@@H](O)[C@H]2O)n1`: the inhibition in assay [1] was -12.9%; in assay [2], 19.7%.

As for `CCCC(C)NC(=O)C1c2ccccc2Oc2ccccc21` (stereo unspecified), the inhibition in assay [1] was -0.82%; in assay [2], -7.9%.

`COc1ccccc1CCNC(=O)CCn1c(=O)c2cccn2c2ccc(F)cc21`: the inhibition in assay [1] was -9.66%; in assay [2] it was -15.2%.

For `CC(Oc1ccccc1F)C(=O)NNC(=O)CC(C)c1ccccc1` (stereo unspecified), the figures for the inhibition in assay [1] and in assay [2] were 12.4% and 2.31%, respectively.

For the compound `Cc1c(C)n2c(SCC(=O)NCc3ccc4c(c3)OCO4)nnc2[nH]c1=O`, the inhibition was -1.32% in assay [1] and -7.94% in assay [2].

Turning to `COc1cc(OC)c(NS(=O)(=O)c2ccc(Cl)c(C(=O)OC(C)C(=O)N3CCCC3)c2)cc1Cl` (stereo unspecified), the inhibition in assay [1] was -10.2%; in assay [2] it was 10.7%.

As for `C=C1CCC[C@]2(C)C[C@H]3OC(=O)C(CN4CC(C)OC(C)C4)[C@H]3C[C@@H]12` (stereo partly specified), the inhibition in assay [1] was -0.94%; in assay [2], 2.96%.

As to `CCN(CC)S(=O)(=O)c1ccc(NC(=O)c2ccc(N3CCCC3=O)cc2)cc1`, the values for the inhibition in assay [1] and in assay [2] were 3.05% and 22.8%, respectively.

As to `CC(=NCc1cccc(Cl)c1)c1nc(-c2ccco2)oc1O`, the inhibition is 4.53% in assay [1] and 45% (active) in assay [2].

With `O=C(CSc1ccccc1)Nc1nnc(-c2ccco2)o1`, the values for the inhibition in assay [1] and in assay [2] were 1.78% and -4.61%, respectively.

On to `CCOc1cccc(C(=O)Nc2nc(-c3ccc(S(=O)(=O)N4CCOCC4)cc3)cs2)c1`, for which the inhibition is -29.3% in assay [1] and -6.23% in assay [2].
